Source: PubChem (National Center for Advancing Translational Sciences (NCATS))
In the library only some 20% were active in any assay of this set; here they are far more common.
Pf growth 48h = Primary qHTS for delayed death inhibitors of the malarial parasite plastid, 48 hour incubation | P. falciparum luciferase growth in erythrocytes, 48 h | Potency, µM (doses to about 28.7 µM), hits mostly inhibitors | actives 5.9% (n = 310,000) | AID 504832, 2011
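Luciferase-expressing parasites in RBCs, 2% Hct / 0.1% parasitemia final; RPMI 1640 + 0.5% Albumax; 37 C, 5% CO2, one generation; luminescence read-out, lower signal = inhibition.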
Shiga inhibitor = A qHTS for Small Molecule Inhibitors of Shiga Toxin; Vero cells, Shiga toxin protein synthesis inhibition reporter; inhibition, % at 38.7 µM; actives 9.2% (n = 290,000); AID 2315, 2010; in the data active = inhibition mostly above about 28%, no sharp cut-off; inactive = mostly below about 43%
Cycloheximide cs = Cycloheximide Counterscreen for Small Molecule Inhibitors of Shiga Toxin; cell reporter, cycloheximide protein synthesis inhibition counterscreen; max response, %; actives 12% (n = 300,000); AID 2314, 2010; in the data active = max response mostly above about 13%, no sharp cut-off; inactive = mostly below about 14%; note: read at 38.3 µM for the half of the compounds with a filed dose
Pf growth 96h = Primary qHTS for delayed death inhibitors of the malarial parasite plastid, 96 hour incubation; actives 6.9% (n = 320,000); AID 504834, 2011; Potency, µM (series often up to 28.7 µM), hits mostly inhibitors; P. falciparum luciferase reporter growth, 96 h
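P. falciparum expressing integrated firefly luciferase, in erythrocytes at 2% hematocrit, 0.05% parasitemia, incubated with compounds 96 h at 37 C, 5% CO2. Growth inhibition read as loss of luminescence; two-generation exposure targets delayed-death apicoplast inhibitors.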
HCMV antiviral = qHTS Assay for inhibitors of the human cytomegalovirus (HCMV); HFF cells, HCMV-luciferase reporter, 72 h; stronger effect = lower value; activity change, negative = inhibition, % at 57.5 µM; actives 4.5% (n = 410,000); AID 1259415, 2018; in the data active = activity change below about -60%; inconclusive = no clear call, values can overlap the other calls; inactive = above about -39%
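HFF cells seeded 16 h at 37C, treated with compounds, infected with luciferase-reporter HCMV at MOI 1 PFU/cell; luciferase read at 72 h post infection, normalized to buffer-only and Salinomycin controls.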
A number is an active result; i = inactive; ? = inconclusive; nt = not tested or not shown; + = active, no number; ! = not confirmed by another sample; [ ] = dose if it differs, or a comment. Unless noted, calls come from the whole dose curve; as a rule, active = well fitted inhibition curve with a large enough effect; inconclusive = small, poorly fitted or top-dose-only effect, or another doubt; inactive = no such curve, though single readings can be large or run the other way.

SMILES | Pf growth 48h | Shiga inhibitor | Cycloheximide cs | Pf growth 96h | HCMV antiviral
CCC(C)CCN1C(Nc2ccccc2)=NC[C@@H]1Cc1ccccc1 (some centres undefined) | ? | i | i | ? | -99.7
CCCCn1c(-c2ccccc2C)nc2cc3[nH]c(=O)c(C(C)C)nc3cc21 | ? | i | i | ? | i
COc1ccc(Cn2c(=O)c3oc4ccccc4c3n(CC(=O)Nc3cc(C)cc(C)c3)c2=O)cc1 | nt | nt | nt | nt | i
COCCn1c(SCc2ccccc2F)nc2c([nH]c3ccccc32)c1=O | nt | nt | nt | nt | i
CCn1c2ccccc2c2cc(NC(=O)C(=O)NCC3CCCO3)ccc21 (centres undefined) | ? | i | i | i | i
Cc1ccc(-n2c(=O)c3ccccc3n(CC(=O)Nc3cccc(C(F)(F)F)c3)c2=O)cc1 | nt | nt | nt | nt | i
COc1ccccc1-n1cc(-c2ccc([N+](=O)[O-])cc2)[nH]c1=S | i | i | i | i | i
Cc1cccc(NC(NC(=O)c2cccnc2)C(Cl)(Cl)Cl)c1 (centres undefined) | ? | i | i | 13µM | i
C/C(=N/Nc1ccccc1[N+](=O)[O-])c1ccc([N+](=O)[O-])cc1 | i | i | i | ? | i
Cc1ccc(C(=O)Nc2ccc(C)c(S(=O)(=O)N3CCOCC3)c2)c(C)c1 | ? | i | i | ? | i
CCOc1ccc(Nc2nc3cc(S(=O)(=O)N(CC)CC)ccc3o2)cc1 | 10µM | i | i | nt | nt
COc1ccc(CNc2nc(NCc3ccc(OC)cc3)n(C(=O)c3ccccc3[N+](=O)[O-])n2)cc1 | ? | 75.2 | 25.9 | ? | i
O=C1CC(c2cccc(Br)c2)C2=C(COC2=O)N1 (centres undefined) | i | i | i | i | i
O=C(CSc1ncccn1)N/N=C/c1cccc(OC2CSC2)c1 | i | i | i | 11.7µM | i
CCOc1cc(C(=O)Nc2ccc(NC(C)=O)cc2)ccc1OCC(=O)N1CCCCC1 | i | i | i | 12µM | i
N#Cc1ccc(C(=O)NCC(c2ccco2)N2CCCCC2)cc1 (centres undefined) | nt | i | i | 10µM | i
N#C/C(=C\c1ccc([N+](=O)[O-])o1)c1nc2ccccc2[nH]1 | i | i | 17 | i | -94
O=C(Nc1ccc(Cl)c(S(=O)(=O)N2CCCCC2)c1)c1cnccn1 | ? | nt | nt | ? | i
COc1ccc(CCNC(=O)C(=O)NCC2CCCN2S(=O)(=O)c2cc(C)ccc2C)cc1 (centres undefined) | ? | nt | nt | ? | i
O=C1c2ccccc2C(Nc2ccc3c(c2)OCCO3)N1c1ccccn1 (centres undefined) | 9.3µM | 70 | 41 | i | i
COc1ccc(C(C(=O)NC2CCCCC2)N(C(=O)CCl)c2ccc(Cl)cc2)cc1 (centres undefined) | i | i | i | 3.7µM | -101
N#Cc1c(N)n(-c2cccc(Cl)c2)c2nc3ccccc3nc12 | nt | nt | nt | nt | i
CCC1CCCCN1C(=O)C1CC(c2cc(Cl)c(OC)cc2OC)=NO1 (centres undefined) | ? | i | i | nt | i
O=C1CCC(C(=O)N2CCCO2)CN1Cc1cccc(C(F)(F)F)c1 (centres undefined) | i | 44 | 29 | i | i
NC(=O)c1ccccc1NC(=O)C1CCCN(c2ncnc3onc(-c4ccc(F)cc4)c23)C1 (centres undefined) | nt | nt | nt | nt | i
SMILES | Pf growth 48h | Shiga inhibitor | Cycloheximide cs | Pf growth 96h | HCMV antiviral
Cc1cc(C(=O)N/N=C/c2c(C)nn(-c3ccccc3)c2C)c(C)o1 | ? | 58.9 | 41.6 | ? | i
Cc1ccc(S(=O)(=O)c2c(C)nn(C(C)(C)C)c2OC(=O)C2CCCC2)cc1 | i | i | i | i | i
CCOC(=O)c1cc(OCC)c2c(ccc3ccccc32)n1 | nt | nt | nt | nt | i
Cc1ccc(C(=O)NCc2ccccn2)cc1Cl | i | 36.0 | 25.2 | i | i
O=C(COC(=O)c1ccc2ccccc2c1O)NCC(F)(F)F | i | 69 | 22 | i | i
CC1(C)CC(=O)C2=C(C1)N(c1ccccc1)C(N)=C(C#N)C2c1cccnc1 (centres undefined) | ? | i | i | 13µM | i
Nc1nnc(SCc2ccc(Cl)cc2)s1 | i | + | i | i | i
COc1ccc(NC(=O)CSc2nc3ccccc3nc2N2CCCC2)cc1 | i | i | i | ? | i
CCC(=O)NC(c1ccc(OC)cc1)c1c(O)ccc2ccccc12 (centres undefined) | ? | i | i | i | i
O=S(=O)(c1ccc(Cl)cc1)N1CCN(c2nc(-c3cccc(Br)c3)nc3ccccc23)CC1 | nt | i | i | nt | nt
COc1ccc2c(c1OC)C(=O)N1N=C(c3ccc(O)cc3)CC21 (centres undefined) | 1.3µM | i | i | i | i
Nc1[nH]c(C(=O)c2ccccc2)c(-c2ccccc2C(F)(F)F)c1C(=O)c1cccs1 | nt | nt | nt | nt | i
CCc1cccc(CC)c1NC(=O)C1SC(=Nc2ccccc2C)C(c2nc3ccccc3s2)=C1N (centres undefined) | nt | i | i | 7.38µM | i
O=C(N/N=C/c1ccc(Cl)cc1Cl)c1ccncc1 | i | 45 | 24 | i | i
CC(=O)c1ccc(OC(=O)N(c2ccccc2)c2ccccc2)cc1 | nt | i | i | i | i
Oc1ccccc1C1NN=C(c2ccccc2)S1 (centres undefined) | i | 56.1 | 33.2 | ? | i
O=C(CCNC(=O)c1ccc(Br)cc1)Nc1cccc(S(=O)(=O)N2CCCC2)c1 | i | nt | nt | ? | i
O=C(O)c1cc(NN=C2c3ccccc3-c3ccccc32)ccc1Cl | i | i | i | i | i
Cc1cc(C(=O)Nc2cc(C(F)(F)F)ccc2N2CCOCC2)no1 | ? | i | i | ? | i
Cc1cccc(S(=O)(=O)N2[C@@H]3c4cccc(=O)n4C[C@H]2[C@H](CO)[C@H]3C(=O)N(C)C)c1 | nt | nt | nt | nt | i
Cn1c(C(=O)Nc2ccc3c(c2)OCCO3)cc2sccc21 | i | 47 | 36 | i | i
CC(C)C[C@@H](CO)N(Cc1ccccc1)S(=O)(=O)N(Cc1ccccc1)[C@@H](CO)CC(C)C | 7.38µM | nt | nt | 2.62µM | nt
Cc1ccc(NC(=O)Cn2c(=O)n(CCCCC(=O)NCc3ccco3)c(=O)c3ccccc32)cc1 | nt | i | i | i | i
CCc1cccc(C)c1Nc1nn2c(=O)c3ccccc3nc2s1 | nt | nt | nt | nt | i
Clc1cccc(OCc2nc(-c3ccncc3)no2)c1 | i[5.75 µM] | i | 34 | i | i
SMILES | Pf growth 48h | Shiga inhibitor | Cycloheximide cs | Pf growth 96h | HCMV antiviral
Cc1cc2nc(C3CCN(C(=S)NCCCOC(C)C)CC3)[nH]c2cc1C | i | i | i | i | i
O=C(CN1C(=O)NC2(CCc3ccccc32)C1=O)c1c[nH]c2ccccc12 (centres undefined) | 8.3µM | nt | nt | ? | i
CN1CCC(=NOc2ccc([N+](=O)[O-])cc2)CC1 | i | 94.6 | 34.3 | i | i
COc1cc(C2C3=C(CCCC3=O)Nc3ccc4ncccc4c32)ccc1O (centres undefined) | i | i | 14.6 | i | i
N#CC(C#N)=C1NC2(CCCC2)Cc2ccccc21 | ? | i | i | 3.3µM | i
C=CCOc1ccc(C2NC(=S)NC3=C2CCc2ccccc23)cc1 (centres undefined) | ? | i | 25.3 | ? | i
